According to PMC5700166:
Residue numbers refer to the chain shown, from its start.

Tests used:
Test in all cases: protein-binding microarray (PBM); PBM: ~300 nM protein, 6 mM HEPES pH 7.8, 80 mM KCl, 0.5 mM EDTA, 0.5 mM EGTA, 6% glycerol, 35 ng/ul poly-dIdC, 1% milk, 1 h, room temperature; Ap Aiptasia and Nv Nematostella (sea anemones) / Co Capsaspora / Aq Amphimedon (sponge) / Dm Drosophila / Hu human; RHD is the Rel homology domain; high values mean tight binding
Settings in all cases: dsDNA, one strand shown
GST-Ap-NF-kB RHD = biological target: T1, GST-Ap-NF-kB RHD (Exaiptasia pallida (Aiptasia), UniProt A0A913YAJ5 2-422)
T1 sequence: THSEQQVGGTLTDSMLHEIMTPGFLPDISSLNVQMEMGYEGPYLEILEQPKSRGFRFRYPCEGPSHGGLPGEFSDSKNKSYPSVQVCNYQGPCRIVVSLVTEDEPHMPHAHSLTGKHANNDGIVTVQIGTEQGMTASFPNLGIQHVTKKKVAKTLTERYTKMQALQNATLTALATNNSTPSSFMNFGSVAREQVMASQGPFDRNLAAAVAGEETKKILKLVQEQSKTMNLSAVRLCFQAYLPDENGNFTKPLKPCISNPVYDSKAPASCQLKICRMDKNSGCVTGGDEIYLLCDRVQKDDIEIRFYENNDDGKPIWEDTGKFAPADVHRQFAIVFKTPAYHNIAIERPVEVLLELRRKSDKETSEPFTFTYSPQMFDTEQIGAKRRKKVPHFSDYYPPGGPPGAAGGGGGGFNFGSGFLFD

[1] = biological target: T2, GST-Nv-NF-kB (Cys allele) (Nematostella vectensis, UniProt E5G601 2-411)
T2 sequence: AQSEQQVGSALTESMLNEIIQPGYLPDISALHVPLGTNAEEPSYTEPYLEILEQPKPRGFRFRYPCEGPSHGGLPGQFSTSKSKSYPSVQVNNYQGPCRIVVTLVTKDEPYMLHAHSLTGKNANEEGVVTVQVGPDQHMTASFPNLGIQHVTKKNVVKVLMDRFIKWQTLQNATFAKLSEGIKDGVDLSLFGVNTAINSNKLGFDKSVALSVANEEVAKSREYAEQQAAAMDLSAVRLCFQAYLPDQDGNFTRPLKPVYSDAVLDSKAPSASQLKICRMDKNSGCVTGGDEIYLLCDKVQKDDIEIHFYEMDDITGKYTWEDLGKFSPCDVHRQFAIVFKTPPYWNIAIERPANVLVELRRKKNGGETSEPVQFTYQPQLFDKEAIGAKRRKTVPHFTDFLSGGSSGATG

[2] = biological target: T3, GST-Nv-NF-kB (Ser allele) (Nematostella vectensis, UniProt A7UNT2 2-411)
T3 sequence: T2 sequence with Q21R, C66S, S207N, E215Q, V217A, E225K, A268E, D399E

GST-Co-NF-kB = biological target: T4, GST-Co-NF-kB (Capsaspora owczarzaki, UniProt F1ARL5 200-546)
T4 sequence: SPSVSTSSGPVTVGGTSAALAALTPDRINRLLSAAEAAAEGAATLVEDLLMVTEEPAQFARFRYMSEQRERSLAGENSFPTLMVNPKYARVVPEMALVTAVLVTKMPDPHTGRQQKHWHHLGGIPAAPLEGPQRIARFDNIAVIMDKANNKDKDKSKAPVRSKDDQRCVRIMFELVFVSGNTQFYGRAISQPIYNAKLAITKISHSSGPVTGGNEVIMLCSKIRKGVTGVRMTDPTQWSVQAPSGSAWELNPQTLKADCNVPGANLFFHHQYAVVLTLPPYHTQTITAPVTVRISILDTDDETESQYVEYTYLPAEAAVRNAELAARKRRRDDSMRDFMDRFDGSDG

GST-Dm-Relish = biological target: T5, GST-Dm-Relish (Drosophila melanogaster, UniProt Q94527 99-473)
T5 sequence: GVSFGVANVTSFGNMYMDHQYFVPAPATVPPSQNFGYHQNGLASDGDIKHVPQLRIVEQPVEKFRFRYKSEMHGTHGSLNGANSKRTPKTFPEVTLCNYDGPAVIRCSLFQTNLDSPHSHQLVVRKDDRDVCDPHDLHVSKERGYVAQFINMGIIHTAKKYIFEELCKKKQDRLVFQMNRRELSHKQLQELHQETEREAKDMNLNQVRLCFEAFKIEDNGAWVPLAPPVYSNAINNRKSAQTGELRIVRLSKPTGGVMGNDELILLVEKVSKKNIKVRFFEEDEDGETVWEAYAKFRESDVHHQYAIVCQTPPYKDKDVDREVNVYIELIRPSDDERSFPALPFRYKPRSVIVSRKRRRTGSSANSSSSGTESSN

GST-Aq-NF-kB = biological target: T6, GST-Aq-NF-kB (Amphimedon queenslandica, UniProt A9Y5G7 2-389)
T6 sequence: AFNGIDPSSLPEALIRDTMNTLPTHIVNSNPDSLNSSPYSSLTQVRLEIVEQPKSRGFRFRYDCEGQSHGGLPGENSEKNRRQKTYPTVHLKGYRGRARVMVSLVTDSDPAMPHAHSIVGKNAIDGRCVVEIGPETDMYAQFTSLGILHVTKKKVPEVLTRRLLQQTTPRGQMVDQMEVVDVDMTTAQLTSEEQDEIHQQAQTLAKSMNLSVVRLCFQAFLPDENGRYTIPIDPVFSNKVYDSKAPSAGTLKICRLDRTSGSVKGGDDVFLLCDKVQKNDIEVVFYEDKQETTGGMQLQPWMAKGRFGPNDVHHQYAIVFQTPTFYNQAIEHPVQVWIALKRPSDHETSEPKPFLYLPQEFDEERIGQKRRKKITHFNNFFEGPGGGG

GST-Hu-p50 = GST-Hu-p50 (Homo sapiens, UniProt P19838 7-356)
Sequence of GST-Hu-p50 (P19838 7-356): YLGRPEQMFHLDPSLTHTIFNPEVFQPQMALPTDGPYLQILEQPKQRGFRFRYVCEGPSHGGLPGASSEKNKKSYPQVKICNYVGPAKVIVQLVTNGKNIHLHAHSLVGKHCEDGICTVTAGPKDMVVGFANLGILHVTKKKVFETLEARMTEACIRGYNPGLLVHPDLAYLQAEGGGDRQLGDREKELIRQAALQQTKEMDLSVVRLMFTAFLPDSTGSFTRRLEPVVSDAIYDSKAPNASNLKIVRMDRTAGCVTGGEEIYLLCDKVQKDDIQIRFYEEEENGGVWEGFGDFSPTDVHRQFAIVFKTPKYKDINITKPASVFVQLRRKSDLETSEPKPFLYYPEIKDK

Row | Sequence | binding signal (GST-Ap-NF-kB RHD) | binding signal [1] | binding signal [2] | binding signal (GST-Co-NF-kB) | binding signal (GST-Dm-Relish) | binding signal (GST-Aq-NF-kB) | binding signal (GST-Hu-p50)
1 | CCGATTAACATCAAAACTCCCCTTGATGTTAATCGGGTCTTGATTCGCTTGACGCTGCTG | 8.31 z-score | 7.73 z-score | 8.37 z-score | 4.59 z-score | 7.49 z-score | 7.22 z-score | 6.44 z-score
2 | CCGATTAACATCAAGGGAATTTATGATGTTAATCGGGTCTTGATTCGCTTGACGCTGCTG | 4.54 z-score | 7.59 z-score | 7.58 z-score | 3.54 z-score | 4.78 z-score | 5.69 z-score | 5.62 z-score
3 | CCGATTAACATCAATACTTCCCCTGATGTTAATCGGGTCTTGATTCGCTTGACGCTGCTG | 5.61 z-score | 7.52 z-score | 9.37 z-score | 6.89 z-score | 7.81 z-score | 5.35 z-score | 6.19 z-score
4 | CCGATTAACATCAGGGACTGCCCTGATGTTAATCGGGTCTTGATTCGCTTGACGCTGCTG | 4.31 z-score | 4.95 z-score | 3.06 z-score | 1.04 z-score | 4.22 z-score | 7.19 z-score | 4.14 z-score
5 | CCGATTAACATCAGGACCTCCCCTGATGTTAATCGGGTCTTGATTCGCTTGACGCTGCTG | 5.62 z-score | 4.17 z-score | 2.85 z-score | 2.53 z-score | 5.19 z-score | 6.93 z-score | 3.65 z-score
6 | CCGATTAACATCAGAAATACCCCTGATGTTAATCGGGTCTTGATTCGCTTGACGCTGCTG | 6.58 z-score | 6.99 z-score | 6.08 z-score | 4.66 z-score | 4.99 z-score | 6.25 z-score | 5.86 z-score
7 | CCGATTAACATCACGGGGGATTCTGATGTTAATCGGGTCTTGATTCGCTTGACGCTGCTG | 8.95 z-score | 7.68 z-score | 8.48 z-score | 7.06 z-score | 7.96 z-score | 6.51 z-score | 7.01 z-score
8 | CCGATTAACATCACATCTCCCCCTGATGTTAATCGGGTCTTGATTCGCTTGACGCTGCTG | 6.34 z-score | 4.75 z-score | 5.94 z-score | 7.54 z-score | 2.35 z-score | 4.36 z-score | 5.73 z-score
9 | CCGATTAACATCAGGGGGAACTATGATGTTAATCGGGTCTTGATTCGCTTGACGCTGCTG | 6.91 z-score | 5.64 z-score | 7.61 z-score | 9.06 z-score | 4.89 z-score | 4.97 z-score | 5.9 z-score
10 | CCGATTAACATCAGGGTAAGTACTGATGTTAATCGGGTCTTGATTCGCTTGACGCTGCTG | 2.48 z-score | 3.05 z-score | 2.93 z-score | 1.85 z-score | 7.08 z-score | 5.82 z-score | 2.3 z-score
11 | CCGATTAACATCAGGGGGCGGGATGATGTTAATCGGGTCTTGATTCGCTTGACGCTGCTG | 3.64 z-score | 4 z-score | 3.53 z-score | 2.28 z-score | 3.49 z-score | 4.03 z-score | 4.21 z-score
12 | CCGATTAACATCAGGGGGATAAATGATGTTAATCGGGTCTTGATTCGCTTGACGCTGCTG | 5.25 z-score | 5.54 z-score | 5.46 z-score | 7.85 z-score | 3.78 z-score | 4.4 z-score | 4.82 z-score
13 | CCGATTAACATCAGGAGTTCCCCTGATGTTAATCGGGTCTTGATTCGCTTGACGCTGCTG | 8.41 z-score | 9.9 z-score | 7.6 z-score | 5.41 z-score | 9.69 z-score | 9.11 z-score | 6.51 z-score
14 | CCGATTAACATCAGGGGGGAAACTGATGTTAATCGGGTCTTGATTCGCTTGACGCTGCTG | 7.64 z-score | 7.15 z-score | 8.2 z-score | 11.1 z-score | 5.47 z-score | 5.87 z-score | 6.97 z-score
15 | CCGATTAACATCAGGAAACTCCCTGATGTTAATCGGGTCTTGATTCGCTTGACGCTGCTG | 5.65 z-score | 7.91 z-score | 4.86 z-score | 1.88 z-score | 5.39 z-score | 9.07 z-score | 5.86 z-score
16 | CCGATTAACATCAAATAGTCCCCTGATGTTAATCGGGTCTTGATTCGCTTGACGCTGCTG | 7.11 z-score | 7.06 z-score | 6.71 z-score | 4.46 z-score | 5.51 z-score | 6.32 z-score | 5.39 z-score
17 | CCGATTAACATCACAATTTCCCCTGATGTTAATCGGGTCTTGATTCGCTTGACGCTGCTG | 8.29 z-score | 9.4 z-score | 12 z-score | 8.61 z-score | 5.96 z-score | 6.69 z-score | 6.74 z-score
18 | CCGATTAACATCAAAATAACCCCTGATGTTAATCGGGTCTTGATTCGCTTGACGCTGCTG | 6.69 z-score | 5.59 z-score | 5.3 z-score | 3.27 z-score | 4.93 z-score | 5.19 z-score | 5.2 z-score
19 | CCGATTAACATCAAATATCCCCTTGATGTTAATCGGGTCTTGATTCGCTTGACGCTGCTG | 8.05 z-score | 8.3 z-score | 9.01 z-score | 3.88 z-score | 6.97 z-score | 6.2 z-score | 6.19 z-score
20 | CCGATTAACATCAAAATATTCCCTGATGTTAATCGGGTCTTGATTCGCTTGACGCTGCTG | 6.25 z-score | 7.36 z-score | 7.68 z-score | 4.81 z-score | 4.34 z-score | 6.27 z-score | 4.33 z-score
21 | CCGATTAACATCAGGGGAAAACCTGATGTTAATCGGGTCTTGATTCGCTTGACGCTGCTG | 9.38 z-score | 10.6 z-score | 11.5 z-score | 7.99 z-score | 8.9 z-score | 9.77 z-score | 6.91 z-score
22 | CCGATTAACATCAAGTCCCCCCCTGATGTTAATCGGGTCTTGATTCGCTTGACGCTGCTG | 6.57 z-score | 4.81 z-score | 5.16 z-score | 6.94 z-score | 5.61 z-score | 5.07 z-score | 4.23 z-score
23 | CCGATTAACATCAAGTATCCCCCTGATGTTAATCGGGTCTTGATTCGCTTGACGCTGCTG | 6.69 z-score | 5.06 z-score | 6.27 z-score | 7.27 z-score | 4.38 z-score | 4.99 z-score | 5.34 z-score
24 | CCGATTAACATCACAAAATCCCCTGATGTTAATCGGGTCTTGATTCGCTTGACGCTGCTG | 9.85 z-score | 10.8 z-score | 12.8 z-score | 5.11 z-score | 9.67 z-score | 8 z-score | 8.07 z-score
